Assay results as given in the supplement of paper PMC12067093, “Discovery and optimisation of a covalent ligand for TRIM25 and its application to targeted protein ubiquitination” (Chemical Science, 2025).
Targets with the largest changes are over-represented here; the source holds about 21,000 in all.

Compound: Cc1cc(ccc1-c1ccccc1)C(=O)N1CCCN(CC1)C(=O)CCl [compound 10]
Experiment: probe-labelled cysteine peptide fold change vs DMSO (competition) (log2 fold change); higher = less target engagement (more negative = stronger competition)
Conditions: 10 µM; THP-1; incubation time: 4 h
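Further: competitive profiling in live THP-1 cells: cysteine peptides tagged with an iodoacetamide desthiobiotin (IA-DTB) probe, intensity after compound treatment relative to DMSO-treated cells.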

Sequence of UniProt Q14694 (Q14694 whole entry, looked up): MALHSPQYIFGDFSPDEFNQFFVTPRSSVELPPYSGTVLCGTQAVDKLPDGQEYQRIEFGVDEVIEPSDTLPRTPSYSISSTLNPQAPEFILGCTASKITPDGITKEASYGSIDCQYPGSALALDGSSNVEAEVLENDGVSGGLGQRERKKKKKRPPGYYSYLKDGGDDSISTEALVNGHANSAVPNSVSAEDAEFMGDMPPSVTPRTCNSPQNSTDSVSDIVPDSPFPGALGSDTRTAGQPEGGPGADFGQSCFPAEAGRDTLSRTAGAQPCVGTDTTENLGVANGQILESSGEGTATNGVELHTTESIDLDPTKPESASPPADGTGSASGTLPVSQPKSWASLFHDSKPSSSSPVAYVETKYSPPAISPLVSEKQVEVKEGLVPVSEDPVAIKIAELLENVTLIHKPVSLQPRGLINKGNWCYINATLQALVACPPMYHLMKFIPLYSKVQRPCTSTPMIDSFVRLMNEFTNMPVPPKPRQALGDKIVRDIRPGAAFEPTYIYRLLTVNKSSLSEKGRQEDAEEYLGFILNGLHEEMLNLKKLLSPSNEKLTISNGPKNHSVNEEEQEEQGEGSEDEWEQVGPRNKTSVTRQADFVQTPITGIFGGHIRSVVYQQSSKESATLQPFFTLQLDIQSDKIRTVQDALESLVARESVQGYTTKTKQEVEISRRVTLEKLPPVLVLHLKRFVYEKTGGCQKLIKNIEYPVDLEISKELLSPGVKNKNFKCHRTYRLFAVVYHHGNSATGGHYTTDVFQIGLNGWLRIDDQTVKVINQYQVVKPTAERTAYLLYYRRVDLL
Sequence of UniProt Q86W33 (Q86W33 whole entry, looked up): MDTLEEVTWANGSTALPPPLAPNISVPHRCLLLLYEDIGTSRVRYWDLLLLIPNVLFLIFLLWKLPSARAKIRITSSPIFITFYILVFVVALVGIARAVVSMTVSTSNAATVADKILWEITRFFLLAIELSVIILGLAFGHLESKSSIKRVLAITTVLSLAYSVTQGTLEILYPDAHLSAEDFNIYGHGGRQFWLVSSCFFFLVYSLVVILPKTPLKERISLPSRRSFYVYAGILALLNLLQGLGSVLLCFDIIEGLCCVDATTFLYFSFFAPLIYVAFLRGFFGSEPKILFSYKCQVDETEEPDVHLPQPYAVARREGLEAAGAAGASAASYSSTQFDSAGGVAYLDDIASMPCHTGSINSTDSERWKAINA
Sequence of UniProt Q8N806 (Q8N806 whole entry, looked up): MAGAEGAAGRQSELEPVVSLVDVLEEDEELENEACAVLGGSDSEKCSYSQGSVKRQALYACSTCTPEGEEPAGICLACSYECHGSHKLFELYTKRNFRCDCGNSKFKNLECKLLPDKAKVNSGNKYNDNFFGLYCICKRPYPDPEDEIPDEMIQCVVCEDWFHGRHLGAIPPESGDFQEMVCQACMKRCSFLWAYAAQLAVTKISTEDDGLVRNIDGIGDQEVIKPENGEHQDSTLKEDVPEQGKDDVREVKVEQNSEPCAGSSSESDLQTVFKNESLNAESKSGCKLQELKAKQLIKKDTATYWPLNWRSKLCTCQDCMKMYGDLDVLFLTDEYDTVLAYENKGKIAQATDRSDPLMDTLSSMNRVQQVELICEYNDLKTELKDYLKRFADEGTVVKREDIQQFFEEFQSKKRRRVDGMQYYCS
Sequence of UniProt O75691 (O75691 whole entry, looked up): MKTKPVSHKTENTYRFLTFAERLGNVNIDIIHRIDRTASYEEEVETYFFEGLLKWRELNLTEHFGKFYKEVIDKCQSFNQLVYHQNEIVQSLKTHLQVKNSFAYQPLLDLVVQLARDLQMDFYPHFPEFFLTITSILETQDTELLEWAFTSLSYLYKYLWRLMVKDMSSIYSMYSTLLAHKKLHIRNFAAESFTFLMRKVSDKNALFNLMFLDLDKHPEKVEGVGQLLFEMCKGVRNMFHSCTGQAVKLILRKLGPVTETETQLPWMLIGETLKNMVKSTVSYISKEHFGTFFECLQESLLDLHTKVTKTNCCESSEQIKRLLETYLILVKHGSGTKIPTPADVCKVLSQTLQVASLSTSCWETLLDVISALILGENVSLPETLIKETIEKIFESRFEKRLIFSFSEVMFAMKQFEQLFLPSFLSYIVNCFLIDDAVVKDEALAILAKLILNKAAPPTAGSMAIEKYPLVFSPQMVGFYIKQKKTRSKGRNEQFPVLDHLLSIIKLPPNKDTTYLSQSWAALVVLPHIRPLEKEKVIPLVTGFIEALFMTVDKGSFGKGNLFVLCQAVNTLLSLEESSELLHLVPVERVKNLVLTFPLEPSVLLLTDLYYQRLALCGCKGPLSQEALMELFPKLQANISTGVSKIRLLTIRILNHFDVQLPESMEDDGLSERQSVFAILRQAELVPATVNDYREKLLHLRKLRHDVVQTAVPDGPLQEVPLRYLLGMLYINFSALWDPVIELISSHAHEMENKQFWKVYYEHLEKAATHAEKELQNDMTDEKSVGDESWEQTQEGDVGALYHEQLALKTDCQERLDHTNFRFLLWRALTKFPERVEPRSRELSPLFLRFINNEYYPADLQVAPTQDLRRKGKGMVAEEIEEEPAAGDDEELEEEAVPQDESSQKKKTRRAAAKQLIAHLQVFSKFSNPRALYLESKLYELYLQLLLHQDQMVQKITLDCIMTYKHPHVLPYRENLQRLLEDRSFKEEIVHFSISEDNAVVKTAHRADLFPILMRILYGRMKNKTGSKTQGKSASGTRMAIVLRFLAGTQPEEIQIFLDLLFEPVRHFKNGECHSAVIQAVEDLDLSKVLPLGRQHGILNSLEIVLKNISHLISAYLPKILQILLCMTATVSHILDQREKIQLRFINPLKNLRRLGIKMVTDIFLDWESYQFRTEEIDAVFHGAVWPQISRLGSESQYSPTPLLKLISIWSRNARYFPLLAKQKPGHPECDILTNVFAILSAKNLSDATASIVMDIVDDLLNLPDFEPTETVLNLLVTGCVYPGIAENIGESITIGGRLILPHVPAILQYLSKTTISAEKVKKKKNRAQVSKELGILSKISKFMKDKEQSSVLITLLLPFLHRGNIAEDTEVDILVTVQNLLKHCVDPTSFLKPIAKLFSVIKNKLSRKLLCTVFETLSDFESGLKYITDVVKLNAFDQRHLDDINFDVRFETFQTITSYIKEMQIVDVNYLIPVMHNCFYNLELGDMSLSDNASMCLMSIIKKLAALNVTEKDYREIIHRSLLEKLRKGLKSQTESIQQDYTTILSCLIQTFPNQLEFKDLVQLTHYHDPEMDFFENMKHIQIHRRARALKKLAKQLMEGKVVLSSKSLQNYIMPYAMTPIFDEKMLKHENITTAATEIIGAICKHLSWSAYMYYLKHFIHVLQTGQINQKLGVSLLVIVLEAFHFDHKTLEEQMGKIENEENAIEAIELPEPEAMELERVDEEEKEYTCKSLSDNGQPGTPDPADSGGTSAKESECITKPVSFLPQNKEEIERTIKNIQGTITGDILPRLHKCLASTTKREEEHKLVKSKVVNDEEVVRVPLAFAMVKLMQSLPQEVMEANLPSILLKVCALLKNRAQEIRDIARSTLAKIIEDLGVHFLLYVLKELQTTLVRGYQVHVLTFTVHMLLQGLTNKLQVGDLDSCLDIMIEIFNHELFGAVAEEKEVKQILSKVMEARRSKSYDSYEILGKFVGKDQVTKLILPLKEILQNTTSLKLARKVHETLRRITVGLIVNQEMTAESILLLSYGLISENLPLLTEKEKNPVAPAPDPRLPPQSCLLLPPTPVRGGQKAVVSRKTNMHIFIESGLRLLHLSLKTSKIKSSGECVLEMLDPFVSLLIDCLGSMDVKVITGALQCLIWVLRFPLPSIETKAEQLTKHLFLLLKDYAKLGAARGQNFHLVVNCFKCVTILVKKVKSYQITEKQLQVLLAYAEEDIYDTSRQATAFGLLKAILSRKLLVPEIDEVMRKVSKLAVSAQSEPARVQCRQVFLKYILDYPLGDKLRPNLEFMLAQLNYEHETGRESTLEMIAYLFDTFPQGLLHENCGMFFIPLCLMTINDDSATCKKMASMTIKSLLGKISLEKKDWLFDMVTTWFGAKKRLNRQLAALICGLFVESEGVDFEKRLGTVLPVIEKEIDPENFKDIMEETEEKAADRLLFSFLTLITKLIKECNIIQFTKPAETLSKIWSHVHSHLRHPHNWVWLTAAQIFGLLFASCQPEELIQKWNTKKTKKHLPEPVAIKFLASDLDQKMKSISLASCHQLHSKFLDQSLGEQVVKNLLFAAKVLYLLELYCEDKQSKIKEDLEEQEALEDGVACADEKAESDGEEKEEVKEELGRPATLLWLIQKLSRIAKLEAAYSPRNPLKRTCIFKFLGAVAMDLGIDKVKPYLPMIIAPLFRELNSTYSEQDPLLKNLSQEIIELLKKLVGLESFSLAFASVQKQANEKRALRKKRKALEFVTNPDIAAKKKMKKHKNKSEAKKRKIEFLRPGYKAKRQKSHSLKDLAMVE
Sequence of UniProt Q8TBC4 (Q8TBC4 whole entry, looked up): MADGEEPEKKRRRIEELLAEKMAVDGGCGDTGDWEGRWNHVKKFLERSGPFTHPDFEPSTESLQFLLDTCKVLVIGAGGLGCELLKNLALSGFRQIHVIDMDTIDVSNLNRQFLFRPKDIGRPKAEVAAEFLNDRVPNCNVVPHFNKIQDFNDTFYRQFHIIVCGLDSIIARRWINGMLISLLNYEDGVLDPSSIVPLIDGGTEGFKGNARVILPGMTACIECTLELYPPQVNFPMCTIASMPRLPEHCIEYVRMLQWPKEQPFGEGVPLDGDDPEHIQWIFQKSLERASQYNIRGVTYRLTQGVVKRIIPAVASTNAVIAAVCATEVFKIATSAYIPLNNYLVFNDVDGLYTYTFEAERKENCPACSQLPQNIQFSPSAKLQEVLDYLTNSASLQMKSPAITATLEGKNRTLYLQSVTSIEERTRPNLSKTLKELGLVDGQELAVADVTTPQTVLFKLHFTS
Sequence of UniProt O14933 (O14933 whole entry, looked up): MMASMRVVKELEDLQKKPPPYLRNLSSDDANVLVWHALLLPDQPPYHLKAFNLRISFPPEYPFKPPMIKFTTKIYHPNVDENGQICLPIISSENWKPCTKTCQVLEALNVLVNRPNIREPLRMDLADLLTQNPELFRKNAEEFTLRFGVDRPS

Target	probe-labelled cysteine peptide fold change
UBA3_Q8TBC4_28_MAVDGGCGDTGDWEGR (UniProt Q8TBC4)	-0.245
UTP20_O75691_242_NMFHSCTGQAVK (UniProt O75691)	-0.122
UBR4_Q5T4S7_2222_HTACNEQQR (UniProt Q5T4S7)	-0.245
TXNRD2_Q9NNW7_279_GCAPSR (UniProt Q9NNW7)	0.0601
USP11_P51784_894_DGHYTTFACNK (UniProt P51784)	-0.051
TXNIP_Q9H3M7_170_KVSCMFIPDGR (UniProt Q9H3M7)	0.205
TPRA1_Q86W33_296_CQVDETEEPDVHLPQPYAVAR (UniProt Q86W33)	-0.418
UBR7_Q8N806_155_RPYPDPEDEIPDEMIQCVVCEDWFHGR (UniProt Q8N806)	0.0312
TXN2_Q99757_90+93_VVNSETPVVVDFHAQWCGPCK (UniProt Q99757)	-1.92
USP10_Q14694_456_VQRPCTSTPMIDSFVR (UniProt Q14694)	-0.0395
USP40_Q9NVE5_50_NQGGTCYLNSLLQTLHFTPEFR (UniProt Q9NVE5)	-0.592
UBE2L6_O14933_86+98_IYHPNVDENGQICLPIISSENWKPCTK (UniProt O14933)	-0.606

Same assay, conditions: 50 µM; THP-1; incubation time: 4 h

Target	probe-labelled cysteine peptide fold change
TRRAP_Q9Y4A5_2513_STPIGTSCQGAMLPSITNVINLADSHDR (UniProt Q9Y4A5)	0.295
UROS_P10746_143_ESSALPLLFPCGNLKR (UniProt P10746)	-0.405
USP48_Q86UV5_512+514_WLDESTPTKPIDNHACLCSHDK (UniProt Q86UV5)	-1.16
TSTA3_Q13630_116_VVSCLSTCIFPDK (UniProt Q13630)	-1.67
USP9Y_O00507_674_DGQLWLCAPQAK (UniProt O00507)	-0.161
UBE2T_Q9NPD8_24_ELHMLATEPPPGITCWQDK (UniProt Q9NPD8)	-0.165
TRIP6_Q15654_339+342_CATCSQPILDR (UniProt Q15654)	-0.28
UCK2_Q9BZX2_197_PAFEEFCLPTK (UniProt Q9BZX2)	0.255
TRAP1_Q12931_527_KDTEVLFCFEQFDELTLLHLR (UniProt Q12931)	0.314
TXN_P10599_32_LVVVDFSATWCGPCK (UniProt P10599)	-0.638
TXN2_Q99757_93_VVNSETPVVVDFHAQWCGPCK (UniProt Q99757)	-1.7
TTC39C_Q8N584_517_AVKDELCR (UniProt Q8N584)	-0.291
TRRAP_Q9Y4A5_3535_IYPYLVMNDACLTESR (UniProt Q9Y4A5)	-0.0829
UBR4_Q5T4S7_2619_QLEGDCCSFITQLVNHFWK (UniProt Q5T4S7)	-0.45
TRAPPC9_Q96Q05_317_NCLSPEDIIDK (UniProt Q96Q05)	0.213
U2SURP_O15042_918_EKDECTPTRK (UniProt O15042)	0.231
UBN1_Q9NPG3_711_VGGVLCTEEK (UniProt Q9NPG3)	0.0664
TRNT1_Q96Q11_373_YQGEHCLLK (UniProt Q96Q11)	-1.54
VCPIP1_Q96JH7_207+219_SQECLIPVHVDGDGHCLVHAVSR (UniProt Q96JH7)	-1.48
UBR2_Q8IWV8_1360_ILSDEDKPLFGPLPCR (UniProt Q8IWV8)	-0.412

Target	probe-labelled cysteine peptide fold change
USP19_O94966_1169_EEQLPSYDLYAVINHYGGMIGGHYTACAR (UniProt O94966)	0.0872
TUBA3C_P0DPH7_4+20+25_MRECISIHVGQAGVQIGNACWELYCLEHGIQPDGQMPSDK<|>TUBA3D_P68363_4+20+25_MRECISIHVGQAGVQIGNACWELYCLEHGIQPDGQMPSDK<|>TUBA1B_Q6PEY2_4+20+25_MRECISIHVGQAGVQIGNACWELYCLEHGIQPDGQMPSDK<|>TUBA3E_Q9BQE3_4+20+25_MRECISIHVGQAGVQIGNACWELYCLEHGIQPDGQMPSDK (UniProt Q9BQE3+Q6PEY2+P68363+P0DPH7)	0.131
UBA7_P41226_68_NLVLMGVGSLTLHDPHPTCWSDLAAQFLLSEQDLER (UniProt P41226)	0.33
TRIM13_O60858_106_GHLGQPLNIFCLTDMQLICGICATR (UniProt O60858)	-0.215
TRIM25_Q14258_119_TCLVCMASFCQEHLQPHFDSPAFQDHPLQPPVR (UniProt Q14258)	0.313
TYSND1_Q2T9J0_17_AAEQAGCMVSASR (UniProt Q2T9J0)	0.0758
TRIM25_Q14258_506_FTYCSQVLGLHCYK (UniProt Q14258)	-4.87
UBA3_Q8TBC4_28_MAVDGGCGDTGDWEGR (UniProt Q8TBC4)	-0.0349
UTP20_O75691_242_NMFHSCTGQAVK (UniProt O75691)	0.227
UBR4_Q5T4S7_2222_HTACNEQQR (UniProt Q5T4S7)	-1.12
TXNRD2_Q9NNW7_279_GCAPSR (UniProt Q9NNW7)	1.36
USP11_P51784_894_DGHYTTFACNK (UniProt P51784)	-0.393
TXNIP_Q9H3M7_170_KVSCMFIPDGR (UniProt Q9H3M7)	-1.47
TPRA1_Q86W33_296_CQVDETEEPDVHLPQPYAVAR (UniProt Q86W33)	-1.52
UBR7_Q8N806_155_RPYPDPEDEIPDEMIQCVVCEDWFHGR (UniProt Q8N806)	0.0116
TXN2_Q99757_90+93_VVNSETPVVVDFHAQWCGPCK (UniProt Q99757)	-2.07
USP10_Q14694_456_VQRPCTSTPMIDSFVR (UniProt Q14694)	-0.00663
USP40_Q9NVE5_50_NQGGTCYLNSLLQTLHFTPEFR (UniProt Q9NVE5)	-1.83
UBE2L6_O14933_86+98_IYHPNVDENGQICLPIISSENWKPCTK (UniProt O14933)	-1.39
